Hit rate of the full screen: of about 5,500 compounds, about 2,000 (36%) were called active. Not shown: some 18% with an inconclusive outcome. Cut-off read from the data, not from the text of the source: active = normalized growth mostly below about 0.91 (no sharp cut-off); inconclusive = no clear call, values can overlap the other calls; inactive = mostly above about 0.92. The list shows a part of the results.
Assay: chemical genetic growth profiling, strain panel (AID 1159580);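 note: tested at 20 µM; growth read once vehicle control cultures reached saturation at 30 °C; 1 = growth at the plate median or of vehicle wells; lower values mean less growth of the strain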
Conditions: growth OD
[1] = S. cerevisiae deletion strains, locus YAL013W, strain DEP1, stronger effect = lower value
[2] = S. cerevisiae deletion strains, locus YBR229C, strain ROT2, stronger effect = lower value
[3] = S. cerevisiae deletion strains, locus YCL061C, strain MRC1, stronger effect = lower value
[4] = S. cerevisiae deletion strains, locus YDL101C, strain DUN1, stronger effect = lower value
[5] = S. cerevisiae deletion strains, locus YDL134C, strain PPH21, stronger effect = lower value
[6] = S. cerevisiae deletion strains, locus YDR150W, strain NUM1, stronger effect = lower value
[7] = S. cerevisiae deletion strains, locus YEL061C, strain CIN8, stronger effect = lower value
[8] = S. cerevisiae deletion strains, locus YGR078C, strain PAC10, stronger effect = lower value
[9] = S. cerevisiae deletion strains, locus YGR229C, strain SMI1, stronger effect = lower value
[10] = S. cerevisiae deletion strains, locus YHR030C, strain SLT2, stronger effect = lower value
[11] = S. cerevisiae deletion strains, locus YHR087W, strain rtc3, stronger effect = lower value
[12] = S. cerevisiae deletion strains, locus YJL187C, strain SWE1, stronger effect = lower value
[13] = S. cerevisiae deletion strains, locus YJR043C, strain POL32, stronger effect = lower value
[14] = S. cerevisiae deletion strains, locus YJR075W, strain HOC1, stronger effect = lower value
[15] = S. cerevisiae deletion strains, locus YLR039C, strain RIC1, stronger effect = lower value
[16] = S. cerevisiae deletion strains, locus YLR058C, strain SHM2 (second series), stronger effect = lower value
[17] = S. cerevisiae deletion strains, locus YLR085C, strain ARP6, stronger effect = lower value
[18] = S. cerevisiae deletion strains, locus YLR262C, strain YPT6, stronger effect = lower value
[19] = S. cerevisiae deletion strains, locus YML094W, strain GIM5, stronger effect = lower value
[20] = S. cerevisiae deletion strains, locus YMR219W, strain ESC1, stronger effect = lower value
[21] = S. cerevisiae deletion strains, locus YNL153C, strain GIM3, stronger effect = lower value
[22] = S. cerevisiae deletion strains, locus YNL298W, strain CLA4 (second series), stronger effect = lower value
[23] = S. cerevisiae deletion strains, locus YNL322C, strain KRE1, stronger effect = lower value
[24] = S. cerevisiae deletion strains, locus YNR030W, strain Alg12, stronger effect = lower value
[25] = S. cerevisiae deletion strains, locus YOL006C, strain TOP1, stronger effect = lower value
[26] = S. cerevisiae deletion strains, locus YPL055C, strain LGE1, stronger effect = lower value
[27] = S. cerevisiae deletion strains, locus YPL241C, strain CIN2, stronger effect = lower value
[28] = S. cerevisiae deletion strains, locus YPR135W, strain CTF4, stronger effect = lower value
[29] = S. cerevisiae strains, strain wild type, stronger effect = lower value
[30] = S. cerevisiae deletion strains, locus YKL190W, strain CNB1, stronger effect = lower value
[31] = S. cerevisiae deletion strains, locus YMR263W, strain SAP30, stronger effect = lower value
[32] = S. cerevisiae deletion strains, locus YNL128W, strain TEP1, stronger effect = lower value

Measured: normalized growth

Cc1ccc(COc2ccc(C)nc2[N+](=O)[O-])cc1
inactive: [1] 0.977 | [2] 0.932 | [3] 0.946 | [4] 0.905 | [6] 0.854 | [7] 0.922 | [9] 0.958 | [11] 0.959 | [16] 0.954 | [21] 0.951 | [23] 0.972 | [26] 0.809
active: [5] 0.902 | [8] 0.918 | [10] 0.252 | [12] 0.932 | [13] 0.872 | [14] 0.857 | [15] 0.57 | [17] 0.295 | [18] 0.593 | [19] 0.855 | [20] 0.939 | [22] 0.75 | [24] 0.758 | [25] 0.593 | [27] 0.71 | [28] 0.382 | [29] 0.859

CN1CNc2c(c(=O)n(C)c(=O)n2C)C1
inactive: [1] 0.994 | [2] 0.999 | [3] 0.998 | [4] 0.974 | [6] 0.998 | [7] 0.996 | [8] 0.988 | [10] 1.04 | [11] 0.988 | [12] 1.01 | [13] 0.998 | [14] 1.02 | [30] 1.01 | [15] 1.03 | [16] 1 | [17] 0.979 | [18] 1.01 | [19] 0.974 | [20] 0.998 | [31] 1 | [32] 1 | [21] 0.983 | [22] 1.01 | [23] 0.998 | [24] 1 | [25] 1.02 | [26] 0.953 | [27] 1.07 | [28] 1.01 | [29] 1

Cc1csc2ncnc(N/N=C\c3ccccc3Cl)c12
inactive: S. cerevisiae deletion strains, locus YAR019C, strain CDC15, stronger effect = lower value 0.959 | S. cerevisiae deletion strains, locus YBL105C, strain PKC1, stronger effect = lower value 0.96 | S. cerevisiae deletion strains, locus YBR135W, strain CKS1, stronger effect = lower value 0.968 | S. cerevisiae deletion strains, locus YBR136W, strain MEC1, stronger effect = lower value 0.962 | S. cerevisiae deletion strains, locus YBR160W, strain CDC28, stronger effect = lower value 0.954 | S. cerevisiae deletion strains, locus YDL017W, strain CDC7, stronger effect = lower value 0.97 | S. cerevisiae deletion strains, locus YDL028C, strain MPS1, stronger effect = lower value 0.968 | [4] 0.967 | S. cerevisiae deletion strains, locus YDL108W, strain KIN28, stronger effect = lower value 0.962 | S. cerevisiae deletion strains, locus YDL132W, strain cdc53, stronger effect = lower value 0.958 | S. cerevisiae deletion strains, locus YDL214C, strain PRR2, stronger effect = lower value 0.961 | S. cerevisiae deletion strains, locus YDR052C, strain DBF4, stronger effect = lower value 0.977 | S. cerevisiae deletion strains, locus YDR054C, strain cdc34, stronger effect = lower value 0.952 | S. cerevisiae deletion strains, locus YDR226W, strain ADK1, stronger effect = lower value 0.969 | S. cerevisiae deletion strains, locus YDR477W, strain SNF1, stronger effect = lower value 0.958 | S. cerevisiae deletion strains, locus YER123W, strain YCK3, stronger effect = lower value 0.931 | S. cerevisiae deletion strains, locus YER133W, strain GLC7, stronger effect = lower value 0.967 | S. cerevisiae deletion strains, locus YFL009W, strain cdc4, stronger effect = lower value 0.958 | S. cerevisiae deletion strains, locus YFL029C, strain CAK1, stronger effect = lower value 0.956 | S. cerevisiae deletion strains, locus YFR003C, strain YPI1, stronger effect = lower value 0.96 | S. cerevisiae deletion strains, locus YFR019W, strain FAB1, stronger effect = lower value 0.979 | S. cerevisiae deletion strains, locus YFR028C, strain CDC14, stronger effect = lower value 0.955 | S. cerevisiae deletion strains, locus YGR040W, strain KSS1, stronger effect = lower value 0.942 | S. cerevisiae deletion strains, locus YGR052W, strain FMP48, stronger effect = lower value 1.03 | S. cerevisiae deletion strains, locus YGR092W, strain DBF2, stronger effect = lower value 0.917 | [10] 1.01 | S. cerevisiae deletion strains, locus YHR079C, strain IRE1, stronger effect = lower value 0.997 | S. cerevisiae deletion strains, locus YHR082C, strain KSP1, stronger effect = lower value 1.05 | S. cerevisiae deletion strains, locus YHR205W, strain SCH9, stronger effect = lower value 0.968 | S. cerevisiae deletion strains, locus YIL147C, strain SLN1, stronger effect = lower value 0.968 | S. cerevisiae deletion strains, locus YJL095W, strain BCK1, stronger effect = lower value 0.994 | S. cerevisiae deletion strains, locus YJL128C, strain PBS2, stronger effect = lower value 0.946 | S. cerevisiae deletion strains, locus YJL157C, strain FAR1, stronger effect = lower value 0.947 | S. cerevisiae deletion strains, locus YJR016C, strain ILV3, stronger effect = lower value 0.956 | S. cerevisiae deletion strains, locus YJR066W, strain TOR1 (second series), stronger effect = lower value 0.918 | S. cerevisiae deletion strains, locus YJR066W, strain TOR1, stronger effect = lower value 1.05 | S. cerevisiae deletion strains, locus YKL048C, strain ELM1, stronger effect = lower value 0.976 | S. cerevisiae deletion strains, locus YKL067W, strain YNK1, stronger effect = lower value 0.947 | S. cerevisiae deletion strains, locus YKL101W, strain HSL1, stronger effect = lower value 0.951 | S. cerevisiae deletion strains, locus YKL193C, strain SDS22, stronger effect = lower value 0.957 | S. cerevisiae deletion strains, locus YKL203C, strain TOR2, stronger effect = lower value 1 | S. cerevisiae deletion strains, locus YLR113W, strain HOG1, stronger effect = lower value 0.882 | S. cerevisiae deletion strains, locus YLR133W, strain CKI1, stronger effect = lower value 0.951 | S. cerevisiae deletion strains, locus YLR403W, strain SFP1, stronger effect = lower value 0.931 | S. cerevisiae deletion strains, locus YML070W, strain DAK1, stronger effect = lower value 0.935 | S. cerevisiae deletion strains, locus YMR001C, strain CDC5, stronger effect = lower value 0.957 | S. cerevisiae deletion strains, locus YMR205C, strain PFK2 (second series), stronger effect = lower value 0.973 | S. cerevisiae deletion strains, locus YMR277W, strain FCP1, stronger effect = lower value 0.966 | S. cerevisiae deletion strains, locus YNL006W, strain LST8, stronger effect = lower value 0.973 | S. cerevisiae deletion strains, locus YNL020C, strain ARK1, stronger effect = lower value 0.958 | S. cerevisiae deletion strains, locus YNL161W, strain CBK1, stronger effect = lower value 0.956 | S. cerevisiae deletion strains, locus YNL183C, strain NPR1, stronger effect = lower value 1.02 | S. cerevisiae deletion strains, locus YNL207W, strain RIO2, stronger effect = lower value 0.965 | S. cerevisiae deletion strains, locus YNL222W, strain SSU72, stronger effect = lower value 0.961 | S. cerevisiae deletion strains, locus YNL307C, strain MCK1 (second series), stronger effect = lower value 0.962 | S. cerevisiae deletion strains, locus YOL078W, strain AVO1, stronger effect = lower value 0.957 | S. cerevisiae deletion strains, locus YOL136C, strain PFK27, stronger effect = lower value 0.942 | S. cerevisiae deletion strains, locus YOR061W, strain CKA2, stronger effect = lower value 0.973 | S. cerevisiae deletion strains, locus YOR119C, strain RIO1, stronger effect = lower value 1.01 | S. cerevisiae deletion strains, locus YOR231W, strain MKK1, stronger effect = lower value 0.927 | S. cerevisiae deletion strains, locus YOR329C, strain SCD5, stronger effect = lower value 0.96 | S. cerevisiae deletion strains, locus YPL031C, strain PHO85, stronger effect = lower value 0.959 | S. cerevisiae deletion strains, locus YPL153C, strain RAD53, stronger effect = lower value 0.944 | S. cerevisiae deletion strains, locus YPL204W, strain HRR25, stronger effect = lower value 0.936 | S. cerevisiae deletion strains, locus YPL209C, strain IPL1, stronger effect = lower value 0.949 | S. cerevisiae deletion strains, locus YPL256C, strain CLN2, stronger effect = lower value 0.901 | S. cerevisiae deletion strains, locus YPR025C, strain CCL1, stronger effect = lower value 0.968 | S. cerevisiae deletion strains, locus YPR106W, strain ISR1, stronger effect = lower value 0.955 | S. cerevisiae deletion strains, locus YPR111W, strain DBF20, stronger effect = lower value 0.943 | S. cerevisiae deletion strains, strain NNK1, stronger effect = lower value 0.959 | S. cerevisiae deletion strains, strain TSCII, stronger effect = lower value 0.957

O=C(N/N=C\c1ccccc1Cl)c1cccnc1
inactive: [1] 1.02 | [2] 1 | [4] 0.971 | [5] 1.01 | [6] 0.932 | [7] 1.03 | [8] 1 | [9] 1.01 | [10] 0.987 | [11] 1.01 | [12] 0.996 | [13] 0.995 | [14] 0.99 | [30] 1.01 | [15] 1.03 | [16] 1.01 | [17] 0.97 | [18] 1.01 | [19] 1 | [20] 1 | [31] 0.945 | [21] 1 | [22] 1 | [23] 1 | [24] 1.01 | [25] 1.03 | [26] 0.886 | [27] 0.996 | [28] 1

O=C(N/N=C\c1ccccc1Cl)N/N=C\c1ccccc1Cl
inactive: [2] 0.989 | [3] 1 | [4] 0.992 | [6] 0.88 | [8] 1 | [11] 0.989 | [12] 0.987 | [13] 0.945 | [14] 0.988 | [16] 1 | [18] 0.871 | [20] 1 | [32] 0.976 | [21] 0.996 | [23] 0.977 | [25] 0.769
active: [1] 0.898 | [7] 0.834 | [10] 0.363 | [15] 0.753 | [17] 0.458 | [19] 0.773 | [31] 0.909 | [22] 0.588 | [24] 0.69 | [26] 0.765 | [27] 0.707 | [28] 0.553
